From PubChem BioAssay
For part of these data: Measured potencies and affinities stand elsewhere. Activity calls are given as the source filed them. Unless noted, how the calls were made is not given here.

Columns and labels:
[1] = antimalarial activity against Dd2 strain (AID 2302;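 active means growth inhibition above 50% at the single 2 µM test dose, taken to imply half-maximal potency below 2 µM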;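 further: 0% = DMSO untreated growth and 100% = chloroquine plus artemisinin killed control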); conditions: P. falciparum Dd2 in RBCs, LDH growth readout, 72 h; at 2 µM; stronger effect = higher value
[2] = HepG2 cytotoxicity, primary screen, cytotoxicity control for P. falciparum antimalarial project, cell-based, ATP luminescence (AID 2303;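 active means inhibition above 50%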;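 further: 0% = DMSO wells and 100% = digitonin-killed cells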); conditions: HepG2 viability, 24-48 h, at 10 µM, stronger effect = higher value
[3] = biological target: L-lactate dehydrogenase (Plasmodium falciparum (isolate CDC / Honduras)) (UniProt Q27743); test: PfLDH activity inhibition – cell lysate, 3D7 strain, counter-screen for P. falciparum growth inhibition project (AID 2304);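 further: 0% = vehicle and 100% = reference inhibitor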; conditions: P. falciparum 3D7 crude extract, LDH APAD/NBT absorbance; at 2 µM; stronger effect = higher value
[4] = inhibition of 3D7 malaria parasite growth – strain 3D7 (AID 2306);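 further: 0% = DMSO wells and 100% = chloroquine plus artemisinin control wells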; conditions: P. falciparum 3D7 erythrocytic growth, LDH absorbance, 72 h; at 2 µM; stronger effect = higher value
[5] = biological target: Calcium-dependent protein kinase 1 (Plasmodium falciparum (isolate 3D7)) (UniProt P62344); test: PfCDPK1 kinase inhibitors, biochemical, TCAMS library (AID 1159585; cut-off not given, nearly all actives have IC50 up to about 0.98 µM;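 further: inhibitors leave more ATP so luminescence rises with inhibition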); conditions: recombinant PfCDPK1, Kinase-Glo ATP depletion luminescence
[6] = biological target: Plasmodium falciparum protein kinase 6 (PK6, PF3D7_1337100) (UniProt Q8IDW1); test: PfPK6 kinase inhibitors, biochemical, TCAMS library (AID 1159586); conditions: recombinant PfPK6, Kinase-Glo ATP depletion luminescence
[7] = biological target: Protein kinase 7 (PK7), Plasmodium falciparum 3D7 (PF3D7_0213400) (UniProt Q7YTF7); test: inhibition of Plasmodium PK7 catalytic activity – biochemical, TCAMS antimalarial set, Kinase-Glo luminescence (AID 1159587); conditions: recombinant PfPK7, Kinase-Glo ATP depletion luminescence
[8] = biological target: Calcium-dependent protein kinase 4 (Plasmodium falciparum (isolate 3D7)) (UniProt Q8IBS5); test: PfCDPK4 kinase inhibitors, biochemical, TCAMS library (AID 1159588; cut-off not given, nearly all actives have IC50 up to about 0.91 µM); conditions: recombinant PfCDPK4, Kinase-Glo ATP depletion luminescence
Sequence of Calcium-dependent protein kinase 4 (Plasmodium falciparum (isolate 3D7)) (Q8IBS5 whole entry, looked up): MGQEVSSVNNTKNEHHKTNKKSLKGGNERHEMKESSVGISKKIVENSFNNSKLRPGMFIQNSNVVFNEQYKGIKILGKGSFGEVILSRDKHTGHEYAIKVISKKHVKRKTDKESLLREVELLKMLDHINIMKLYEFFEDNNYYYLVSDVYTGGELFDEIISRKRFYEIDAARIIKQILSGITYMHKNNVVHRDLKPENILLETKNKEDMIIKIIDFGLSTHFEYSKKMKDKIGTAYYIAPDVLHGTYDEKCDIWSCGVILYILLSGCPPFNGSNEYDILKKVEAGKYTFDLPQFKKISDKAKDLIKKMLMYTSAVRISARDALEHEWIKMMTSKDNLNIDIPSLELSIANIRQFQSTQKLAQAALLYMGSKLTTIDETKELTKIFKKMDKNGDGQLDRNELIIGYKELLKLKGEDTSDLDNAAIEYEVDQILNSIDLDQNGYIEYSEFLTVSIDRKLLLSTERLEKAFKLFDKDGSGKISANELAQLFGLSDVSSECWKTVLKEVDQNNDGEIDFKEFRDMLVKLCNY

Sequence of Plasmodium falciparum protein kinase 6 (PK6, PF3D7_1337100) (Q8IDW1 1-305): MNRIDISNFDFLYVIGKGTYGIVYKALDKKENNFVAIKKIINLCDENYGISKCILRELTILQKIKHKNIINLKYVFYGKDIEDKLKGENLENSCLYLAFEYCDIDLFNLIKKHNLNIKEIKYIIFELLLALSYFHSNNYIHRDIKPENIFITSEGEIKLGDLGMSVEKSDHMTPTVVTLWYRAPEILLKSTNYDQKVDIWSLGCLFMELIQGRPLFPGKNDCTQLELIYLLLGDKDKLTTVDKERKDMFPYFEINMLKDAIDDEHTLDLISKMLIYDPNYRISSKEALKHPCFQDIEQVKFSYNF
Sequence of L-lactate dehydrogenase (Plasmodium falciparum (isolate CDC / Honduras)) (Q27743 whole entry, looked up): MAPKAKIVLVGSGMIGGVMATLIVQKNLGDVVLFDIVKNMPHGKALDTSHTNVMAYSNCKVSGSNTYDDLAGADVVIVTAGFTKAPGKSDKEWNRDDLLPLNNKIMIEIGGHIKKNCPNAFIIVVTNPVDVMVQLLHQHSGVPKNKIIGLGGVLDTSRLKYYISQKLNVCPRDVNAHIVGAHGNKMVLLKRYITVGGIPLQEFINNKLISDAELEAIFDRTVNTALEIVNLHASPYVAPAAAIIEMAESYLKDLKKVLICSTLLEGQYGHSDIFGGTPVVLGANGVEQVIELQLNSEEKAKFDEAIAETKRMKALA
Sequence of Calcium-dependent protein kinase 1 (Plasmodium falciparum (isolate 3D7)) (P62344 whole entry, looked up): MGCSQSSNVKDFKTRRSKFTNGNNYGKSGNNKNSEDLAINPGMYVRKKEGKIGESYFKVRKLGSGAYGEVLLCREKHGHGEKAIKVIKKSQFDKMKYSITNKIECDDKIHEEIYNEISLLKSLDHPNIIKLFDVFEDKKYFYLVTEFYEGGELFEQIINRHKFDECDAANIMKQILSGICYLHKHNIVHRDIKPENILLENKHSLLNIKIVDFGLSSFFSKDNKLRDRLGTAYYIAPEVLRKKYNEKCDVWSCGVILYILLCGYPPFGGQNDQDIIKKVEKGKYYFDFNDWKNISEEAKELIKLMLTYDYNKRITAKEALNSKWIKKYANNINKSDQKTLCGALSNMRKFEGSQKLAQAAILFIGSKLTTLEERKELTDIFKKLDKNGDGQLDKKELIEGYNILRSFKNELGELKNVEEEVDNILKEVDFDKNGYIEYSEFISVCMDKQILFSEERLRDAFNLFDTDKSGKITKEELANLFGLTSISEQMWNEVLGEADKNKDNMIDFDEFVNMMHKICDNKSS
Sequence of Protein kinase 7 (PK7), Plasmodium falciparum 3D7 (PF3D7_0213400) (Q7YTF7 1-343): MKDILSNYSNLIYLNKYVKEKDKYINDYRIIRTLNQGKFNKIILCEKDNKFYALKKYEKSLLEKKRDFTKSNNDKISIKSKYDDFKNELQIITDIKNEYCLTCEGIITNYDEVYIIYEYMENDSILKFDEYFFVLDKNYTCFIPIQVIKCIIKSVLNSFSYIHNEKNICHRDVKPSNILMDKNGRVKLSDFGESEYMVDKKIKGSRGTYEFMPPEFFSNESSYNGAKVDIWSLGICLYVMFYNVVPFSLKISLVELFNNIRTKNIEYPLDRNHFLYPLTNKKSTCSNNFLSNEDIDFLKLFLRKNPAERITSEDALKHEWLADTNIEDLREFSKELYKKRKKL

CCc1nc(N)nc(N)c1-c1cccc(Cl)c1
inactive: growth inhibition [1] 1% | inhibition [3] 2% | outcome [5] | outcome [6] | outcome [7] | outcome [8]
active: inhibition [2] 60% | growth inhibition [4] 94%

COc1cccc(Nc2nc(Nc3cccc(C#N)c3)cc(-c3ccncc3)n2)c1
inactive: growth inhibition [1] 46% | inhibition [2] 28% | inhibition [3] 1% | outcome [5] | outcome [6] | outcome [7] | outcome [8]
active: growth inhibition [4] 100%

CC(=O)Nc1ccc2[nH]cc(C3CCN(CC4CCN(C(=O)/C=C/c5ccc(Cl)c(Cl)c5)CC4)CC3)c2n1
active: growth inhibition [1] 99% | growth inhibition [4] 100%
inactive: inhibition [2] 21% | inhibition [3] -2% | outcome [5] | outcome [6] | outcome [7] | outcome [8]
